The panel holds about 83,000 compounds, 20% with a hit somewhere; the sample as a whole holds those more often.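 How to read the values: 0–100, growth inhibition (40 = 60% inhibited); 0, no net growth; -100 to 0, cell death (-40 = 40% of starting cells died; -100 = all dead).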 A number with no mark means an inactive call. Active and inactive are the calls of the source. How the source made its calls: active means growth percent below 10; inactive means the rest.
Assays:
Assay in all cases: NCI-60 one-dose screen, 48 h (100 = growth as untreated, 0 = no growth, -100 = all killed)
Details in all cases: 10 µM unless noted
RPMI-8226 leukemia = system: RPMI-8226 leukemia
OVCAR-8 ovarian = system: OVCAR-8 ovarian
OVCAR-5 ovarian = system: OVCAR-5 ovarian
OVCAR-4 ovarian = system: OVCAR-4 ovarian
SK-OV-3 ovarian = system: SK-OV-3 ovarian
IGROV1 ovarian = system: IGROV1 ovarian
OVCAR-3 ovarian = system: OVCAR-3 ovarian
HS 578T breast = system: HS 578T breast
NCI/ADR-RES ovarian = system: NCI/ADR-RES ovarian
T-47D breast = system: T-47D breast
BT-549 breast = system: BT-549 breast
MDA-MB-435 melanoma = system: MDA-MB-435 melanoma
SW-620 colon = system: SW-620 colon
MCF7 breast = system: MCF7 breast
HCT-116 colon = system: HCT-116 colon
HCC-2998 colon = system: HCC-2998 colon
KM12 colon = system: KM12 colon
SR leukemia = system: SR leukemia

| SMILES | growth (RPMI-8226 leukemia) | growth (OVCAR-8 ovarian) | growth (OVCAR-5 ovarian) | growth (OVCAR-4 ovarian) | growth (SK-OV-3 ovarian) | growth (IGROV1 ovarian) | growth (OVCAR-3 ovarian) | growth (HS 578T breast) | growth (NCI/ADR-RES ovarian) | growth (T-47D breast) | growth (BT-549 breast) | growth (MDA-MB-435 melanoma) | growth (SW-620 colon) | growth (MCF7 breast) | growth (HCT-116 colon) | growth (HCC-2998 colon) | growth (KM12 colon) | growth (SR leukemia) |
| --- | --- | --- | --- | --- | --- | --- | --- | --- | --- | --- | --- | --- | --- | --- | --- | --- | --- | --- |
| CC(C)[C@@H]1C=C2CC[C@H]3[C@](C)(CN)CCC[C@]3(C)[C@H]2CC1 | 20.7% | 82.3% | 111% | 77.3% | 113% | 92.2% | 44.4% | 74.6% | 106% | 53.8% | 90.7% | -23% (active) | -65.8% (active) | -44.3% (active) | 31.3% | -40.1% (active) | 37.8% |  |
| COc1ccc(C(=O)N2N=C(c3ccc(F)cc3)CC2c2cn(-c3ccccc3)nc2-c2ccccc2)cc1 (centres undefined) | 62% | 39.4% | 95.6% | 68.2% | 62% | 85% | 45.8% | 83.7% | 34.9% | 50.6% | 77.3% | 62.5% | 47.3% | 33.7% | 7.49% (active) | 85.7% | 50.6% |  |
| OC(CCCCCCCCC(O)CN1CCc2ccccc2C1)CN1CCc2ccccc2C1 (centres undefined) |  | 104% | 102% |  | 105% | 95.1% |  | 108% | 98.1% | 99.6% | 101% | 99.8% | 104% | 95.9% | 98% | 102% | 106% | 104% |
| COc1ccc(-c2cc(-c3cn(-c4cccc(Cl)c4)nc3-c3ccc(OC)cc3)[nH]c(=S)n2)cc1 | 50.1% | 84% | 97% | 75.8% | 90.1% | 59.4% | 108% | 88.7% | 99.6% | 72.1% | 103% | 63.5% | 66.6% | 86.1% | 69.7% | 55.2% | 86.7% |  |
| O=C(Nc1cccc(C2=NCCN2)c1)c1ccc(N=Nc2ccc(C(=O)Nc3cccc(C4=NCCN4)c3)cc2)cc1 |  | 37.5% | 76.6% |  | 77.3% | 58.8% | 77.4% | 65.2% | 100% | 46.5% | 69.1% | 47.9% | 70.7% |  | 53.1% | 79.4% | 72.8% | 87.5% |
| C[C@@H]1N=C(c2ccc3ccccc3c2)Nc2nc3ccccn3c2C1=O | 43.8% | 54.4% | 90.6% | 74.5% | 40.5% | 32.1% | 16.9% | 29.3% | 44.5% | 41.7% | 35.1% | -24.7% (active) | 26.3% | 25.2% | 18.3% | 77% | 30.3% |  |
| O=C(CCl)Nc1cc(O)c2c(c1)C(=O)c1cccc(O)c1C2=O | -53.8% (active) | -49.5% (active) | -40% (active) | -1.37% (active) | 17.1% | -55.6% (active) | -100% (active) | 11.4% | 19.1% | -76.4% (active) | -48.4% (active) | 13.5% | -73.8% (active) | -49.6% (active) | -33.9% (active) | -42.3% (active) | -45.8% (active) |  |
| Nc1cc(C(=O)O)cc(C(=O)O)c1 |  | 99.3% | 105% |  | 97% | 102% | 123% | 113% | 112% | 97.1% | 107% | 108% | 110% | 99.8% | 101% | 121% | 111% | 75.3% |
| Cc1c(C(=O)CCl)c(=O)n(-c2ccccc2)n1C |  | 72.3% | 94.5% |  | 103% | 48.6% | 18.4% | 57.5% | 83.3% |  | 61.2% | 40% | 36.6% | 38.2% | 32% | 85.9% | 88.7% | 20.1% |
| C[N+](C)(C)CC(=O)N/N=C\c1ccco1 |  | 102% | 97% |  | 103% | 104% | 114% | 99.4% | 111% |  | 104% | 107% | 98.9% | 88.6% | 101% | 110% | 96.8% | 81.2% |
| CN(C)c1ccc(/C=C\c2cccc[n+]2C)cc1 | 3.96% (active) | 28.6% | 49.5% | 34.1% | 42.2% | 68.8% | 9.08% (active) | 61.5% | 105% | 14.6% | 20.1% | 33.6% | 22.4% | 39.3% | 19.3% | 35.7% | 6.97% (active) |  |
| COc1ccc(N=C2CSc3nnc(-c4cc(F)c(Cl)cc4Cl)n3N2)cc1 | -23.5% (active) | 6.26% (active) | -20.5% (active) | -59.2% (active) | -42.3% (active) | -45.1% (active) | -74% (active) | -43.8% (active) | 9.18% (active) | -20.1% (active) | -21.2% (active) | -45.6% (active) | -47.1% (active) | -34.3% (active) | -61.4% (active) | -71.4% (active) | -12.3% (active) |  |
| Cc1[nH]c2ccccc2c1C1=CC(=O)C=CC1=O |  | 89.3% | 103% |  | 120% | 79.6% | 36.7% | 99.7% | 77% | 28.5% | 96.9% | 38.9% | 69.2% | 55.3% | 82.4% | 98.8% | 88.2% | 12.2% |
| Clc1ccc(-c2nc(-c3cccs3)no2)cc1 |  | 101% |  |  | 99.2% | 77.1% | 103% | 99.5% | 103% | 56.9% | 102% | 107% | 91% | 33.7% | 97.8% | 102% | 103% | 101% |
| CCNCCCn1c2c(c3ccc(Cl)cc3c1=O)C(=O)c1cc(OC)cnc1-2 |  | -30.7% (active) | -11.9% (active) |  | -11% (active) | 44.7% | 39.1% | 58.8% | 35.5% | 16.6% | 39.8% | 68.1% | -64.5% (active) | -64.9% (active) | -95.8% (active) | 68% | 32.8% | -63.6% (active) |
| CN(C)c1nc(-c2cccs2)n2nc(-c3ccc(Cl)cc3)cc2n1 | 74.3% | 11.8% | 75.6% | -39.5% (active) | -54.2% (active) | 11.9% | 14.8% | -2.48% (active) | 38.3% | 30.7% | 68.7% | 63.1% | 56.8% | 66.2% | 6.95% (active) | 48.9% | 72.5% |  |
| COc1ccc(-c2ccc(-c3ccc(C(=N)N)s3)s2)cc1 | -57.5% (active) | -66.9% (active) | -92.6% (active) | -56.4% (active) | -88.9% (active) | -57.2% (active) | -80.8% (active) | -56.8% (active) | -61.7% (active) | -64% (active) | -81.3% (active) | -78.1% (active) | -69.1% (active) | -50.1% (active) | -47.8% (active) | -81% (active) | -86.8% (active) |  |
| CCN(CC)CCNC(=O)n1cc(-c2ccncc2)c(-c2ccc(Cl)c(OC)c2)n1 |  | 31% | 98.8% |  | 75.5% | 88.8% | 101% | 90.1% | 83.5% | 69.2% | 96.3% | 97.2% | 113% | 85.9% | 84% | 99% | 103% | 80.7% |
| CCOC(=O)c1ccc2c(c1)[n+](=O)c(C(=O)c1ccc3ccccc3c1)c(C(F)(F)F)n2[O-] | -66.8% (active) | 3.25% (active) | -98.5% (active) | -65.8% (active) | -100% (active) | -82.9% (active) | -99.6% (active) | -45.7% (active) | -86.4% (active) | -91.1% (active) | -48.5% (active) | -78% (active) | -89.6% (active) | -93.1% (active) | -100% (active) | -97.6% (active) | -92% (active) |  |

Reference: PubChem BioAssay (NCI)
